Where a name gives a salt, the structure may show the parent alone. ± gives the standard deviation of the averaged measurements.
Assays:
Experiment in all cases: growth (OD600 after 10 h); higher = more growth (less inhibition)
[1] = tested on: E. coli TESEC Alr+ wild-type control; conditions: compound 0.1 mM; raw OD600 reference: median of DMSO wells 0.241, cell-free background 0.041
Method: (§1)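 TESEC Mtb Alr E. coli, or the Alr+ wild-type control, in 384-well plates with Prestwick library compounds at 0.1 mM and 1% DMSO, across arabinose induction levels of 1E3 to 1E7 nM. Growth is read as OD600 after 10 h at 37 °C in triplicate biological replicates.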

E. coli TESEC Mtb Alr [2] = conditions: compound 0.1 mM
Method: as §1

E. coli TESEC Mtb Asd = conditions: compound 0.1 mM
Method: (§2)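 TESEC E. coli strains in which the native enzyme is deleted and replaced by arabinose-inducible Mtb Asd, DapB, CysH or TrpD, each grown in its selective medium. Strains were screened against the Prestwick library at 0.1 mM and 1% DMSO in 384-well format at low and high arabinose induction. Growth is read as OD600 after 10 h in triplicate.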

E. coli TESEC Mtb DapB = conditions: compound 0.1 mM
Method: as §2

E. coli TESEC Mtb Alr [3] = conditions: compound 0.1 mM; remark: listed apart in the source
Method: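 TESEC Mtb Alr E. coli (ΔaraC ΔtolC ΔentC Δalr ΔdadX, arabinose-inducible Mtb Alr) or the Alr+ wild-type control strain, grown in defined M9-fructose medium without D-alanine in 96-well plates with Prestwick library compounds at 0.1 mM and 1% DMSO. Low Alr induction is 0.1 µM arabinose and high induction is 10 mM arabinose.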

[4] = arabinose 1000 nM, raw OD600 reference: median of DMSO wells 0.294, cell-free background 0.041
[5] = arabinose 10000 nM, raw OD600 reference: median of DMSO wells 0.264, cell-free background 0.041
[6] = arabinose 100000 nM, raw OD600 reference: median of DMSO wells 0.201, cell-free background 0.041
[7] = arabinose 1000000 nM, raw OD600 reference: median of DMSO wells 0.193, cell-free background 0.041
[8] = arabinose 10000000 nM, raw OD600 reference: median of DMSO wells 0.146, cell-free background 0.041
[9] = arabinose induction (level): High, raw OD600 reference: median of DMSO wells 0.331, cell-free background 0.041
[10] = arabinose induction (level): Low, raw OD600 reference: median of DMSO wells 0.417, cell-free background 0.041
[11] = arabinose induction (level): High, raw OD600 reference: median of DMSO wells […], cell-free background 0.041
[12] = arabinose induction (level): Low, raw OD600 reference: median of DMSO wells 0.227, cell-free background 0.041
[13] = arabinose 100 nM, raw OD600 reference: median of DMSO wells 0.413, cell-free background 0.052
[14] = arabinose 10000000 nM, raw OD600 reference: median of DMSO wells […], cell-free background 0.052

Compound | growth [1] | growth (E. coli TESEC Mtb Alr [2]; [4]) | growth (E. coli TESEC Mtb Alr [2]; [5]) | growth (E. coli TESEC Mtb Alr [2]; [6]) | growth (E. coli TESEC Mtb Alr [2]; [7]) | growth (E. coli TESEC Mtb Alr [2]; [8]) | growth (E. coli TESEC Mtb Asd; [9]) | growth (E. coli TESEC Mtb Asd; [10]) | growth (E. coli TESEC Mtb DapB; [11]) | growth (E. coli TESEC Mtb DapB; [12]) | growth (E. coli TESEC Mtb Alr [3]; [13]) | growth (E. coli TESEC Mtb Alr [3]; [14])
C[C@H]1NC(=O)NC1=O [Methylhydantoin-5-(D)] | 0.257 ± 0.0085 | 0.323 ± 0.014 | 0.268 ± 0.005 | 0.2 ± 0.019 | 0.186 ± 0.0032 | 0.156 ± 0.0032 | 0.46 ± 0.085 | 0.467 ± 0.0073 | 0.202 ± 0.012 | 0.244 ± 0.012 | 0.405 ± 0.015 | 0.321 ± 0.015
COCCCC/C(=N\OCCN)c1ccc(C(F)(F)F)cc1 [Fluvoxamine maleate] | 0.225 ± 0.0049 | 0.274 ± 0.0066 | 0.26 ± 0.013 | 0.214 ± 0.016 | 0.133 ± 0.0052 | 0.136 ± 0.0081 | 0.295 ± 0.079 | 0.231 ± 0.044 | 0.183 ± 0.014 | 0.229 ± 0.05 | 0.416 ± 0.0072 | 0.319 ± 0.0054
C[N+]1(C)CCC(=C(c2ccccc2)c2ccccc2)CC1 [Diphemanil methylsulfate] | 0.206 ± 0.0076 | 0.289 ± 0.01 | 0.255 ± 0.01 | 0.197 ± 0.013 | 0.16 ± 0.014 | 0.153 ± 0.0035 | 0.203 ± 0.027 | 0.352 ± 0.065 | 0.187 ± 0.015 | 0.25 ± 0.028 | 0.4115 ± 0.0028 | 0.36 ± 0.015
CC(=O)N[C@@H](CC(=O)N[C@@H](CCC(=O)O)C(=O)O)C(=O)O [Spaglumic acid] | 0.237 ± 0.0082 | 0.289 ± 0.013 | 0.284 ± 0.015 | 0.197 ± 0.0095 | 0.198 ± 0.0026 | 0.143 ± 0.0028 | 0.227 ± 0.021 | 0.426 ± 0.026 | 0.211 ± 0.021 | 0.216 ± 0.027 | 0.434 ± 0.0089 | 0.327 ± 0.0062
NNCCc1ccccc1 [Phenelzine sulfate] | 0.221 ± 0.0075 | 0.285 ± 0.015 | 0.261 ± 0.0056 | 0.187 ± 0.0033 | 0.0977 ± 0.0084 | 0.135 ± 0.0098 | 0.389 ± 0.044 | 0.4 ± 0.024 | 0.191 ± 0.012 | 0.249 ± 0.056 | 0.0532 ± 0.007 | 0.0708 ± 0.0023
O=C(O)CCc1nc(-c2ccccc2)c(-c2ccccc2)o1 [Oxaprozin] | 0.143 ± 0.0053 | 0.169 ± 0.0038 | 0.206 ± 0.0029 | 0.102 ± 0.0063 | 0.0905 ± 0.0025 | 0.0775 ± 0.0013 | 0.223 ± 0.022 | 0.165 ± 0.0041 | 0.139 ± 0.0021 | 0.152 ± 0.0088 | 0.3746 ± 0.0018 | 0.128 ± 0.0076
Cc1cn[nH]c1 [Fomepizole] | 0.242 ± 0.0098 | 0.2912 ± 0.0021 | 0.249 ± 0.0059 | 0.231 ± 0.024 | 0.178 ± 0.003 | 0.137 ± 0.0022 | 0.233 ± 0.036 | 0.364 ± 0.065 | 0.193 ± 0.014 | 0.215 ± 0.0091 | 0.423 ± 0.011 | 0.367 ± 0.017
CC[C@@H]1C(=O)OC[C@@H]1Cc1cncn1C [Pilocarpine nitrate] | 0.231 ± 0.0064 | 0.247 ± 0.037 | 0.244 ± 0.011 | 0.204 ± 0.032 | 0.18 ± 0.0025 | 0.145 ± 0.0063 | 0.222 ± 0.012 | 0.279 ± 0.044 | 0.199 ± 0.016 | 0.222 ± 0.023 | 0.391 ± 0.0052 | 0.319 ± 0.044
Clc1ccccc1C(c1ccccc1)(c1ccccc1)n1ccnc1 [Clotrimazole] | 0.03967 ± 0.00012 | 0.04147 ± 0.00015 | 0.0452 ± 0.00099 | 0.0437 ± 0.0032 | 0.0467 ± 0.00068 | 0.0448 ± 0.0032 | 0.0468 ± 0.00044 | 0.0472 ± 0.0021 | 0.0469 ± 0.0008 | 0.0488 ± 0.0015 | 0.07627 ± 0.0006 | 0.0569 ± 0.00059
CCCC1O[C@@H]2C[C@H]3[C@@H]4CCC5=CC(=O)C=C[C@]5(C)[C@H]4[C@@H](O)C[C@]3(C)[C@]2(C(=O)CO)O1 (some centres undefined) [Budesonide] | 0.1456 ± 0.0011 | 0.187 ± 0.0064 | 0.247 ± 0.0047 | 0.166 ± 0.015 | 0.112 ± 0.0012 | 0.141 ± 0.0021 | 0.309 ± 0.023 | 0.31 ± 0.025 | 0.167 ± 0.0066 | 0.231 ± 0.0093 | 0.4337 ± 0.004 | 0.269 ± 0.0039
CC(C)NCC(O)c1ccc(O)c(O)c1 (single isomer, unassigned; (+)) [(+)-Isoproterenol (+)-bitartrate salt] | 0.211 ± 0.0042 | 0.274 ± 0.02 | 0.2493 ± 0.0013 | 0.18 ± 0.015 | 0.149 ± 0.0077 | 0.137 ± 0.0022 | 0.328 ± 0.028 | 0.468 ± 0.034 | 0.2017 ± 0.0019 | 0.199 ± 0.0075 | 0.412 ± 0.013 | 0.326 ± 0.021
CCOC(=O)C(C)(C)Oc1ccc(Cl)cc1 [Clofibrate] | 0.237 ± 0.0033 | 0.287 ± 0.0062 | 0.268 ± 0.0049 | 0.19 ± 0.013 | 0.194 ± 0.0078 | 0.137 ± 0.0052 | 0.279 ± 0.041 | 0.415 ± 0.043 | 0.19 ± 0.015 | 0.236 ± 0.041 | 0.4111 ± 0.0031 | 0.325 ± 0.0033
COc1ccc2[nH]c([S+]([O-])Cc3ncc(C)c(OC)c3C)nc2c1 (centres undefined) [Omeprazole] | 0.19 ± 0.0022 | 0.232 ± 0.0033 | 0.2749 ± 0.0018 | 0.168 ± 0.011 | 0.122 ± 0.0034 | 0.131 ± 0.0049 | 0.298 ± 0.04 | 0.388 ± 0.025 | 0.167 ± 0.0081 | 0.1748 ± 0.0014 | 0.399 ± 0.016 | 0.263 ± 0.018
O=C1CN2Cc3c(ccc(Cl)c3Cl)N=C2N1 [Anagrelide] | 0.216 ± 0.0042 | 0.2815 ± 0.0021 | 0.281 ± 0.0097 | 0.191 ± 0.0049 | 0.209 ± 0.011 | 0.142 ± 0.005 | 0.27 ± 0.06 | 0.423 ± 0.043 | 0.198 ± 0.011 | 0.232 ± 0.024 | 0.413 ± 0.011 | 0.368 ± 0.065
CC(COc1ccccc1)N(CCCl)Cc1ccccc1 (centres undefined) [Phenoxybenzamine hydrochloride] | 0.0435 ± 0.0034 | 0.149 ± 0.01 | 0.0397 ± 0.0001 | 0.121 ± 0.0026 | 0.03927 ± 0.00029 | 0.0621 ± 0.00078 | 0.199 ± 0.018 | 0.261 ± 0.053 | 0.175 ± 0.013 | 0.228 ± 0.011 | 0.396 ± 0.0062 | 0.0624 ± 0.018
CC(C)(C)NCC(O)COc1cccc2c1CCC(=O)N2 (centres undefined) [Carteolol hydrochloride] | 0.236 ± 0.0081 | 0.285 ± 0.02 | 0.2521 ± 0.002 | 0.197 ± 0.043 | 0.181 ± 0.0071 | 0.143 ± 0.0038 | 0.222 ± 0.024 | 0.349 ± 0.1 | 0.187 ± 0.0085 | 0.217 ± 0.022 | 0.405 ± 0.009 | 0.334 ± 0.0046
O=C(CCCCC(=O)Nc1c(I)cc(I)c(C(=O)O)c1I)Nc1c(I)cc(I)c(C(=O)O)c1I [Iodipamide] | 0.249 ± 0.012 | 0.298 ± 0.0095 | 0.245 ± 0.0068 | 0.191 ± 0.0062 | 0.17 ± 0.0029 | 0.143 ± 0.0046 | 0.436 ± 0.022 | 0.452 ± 0.049 | 0.213 ± 0.0095 | 0.239 ± 0.03 | 0.407 ± 0.013 | 0.346 ± 0.014
